Pf apPOL inh: Pf-apPOL inhibitors, biochemical, fluorescence. Plasmodium falciparum apicoplast DNA polymerase (apPOL). Recombinant Pf-apPOL, molecular beacon fluorescence, 1.5 h. inhibition, % at 10 µM. 210,000 compounds, 0.25% hits. AID 1794808, 2022
mHTT CaM bind: mutant huntingtin-calmodulin interaction inhibitors – biochemical, AlphaScreen, primary screen; P42858; AlphaScreen His-mHTT/GST-CaM binding, luminescence; inhibition, % at 15 µM; 190,000 compounds, 3.6% hits; AID 1671202, 2021
Of the large screens only hits and unclear results are named; the others gave an inactive call. The entries come from a sample that favours hits as a whole. Cut-off read from the data, not from the text of the source: active = inhibition above about 50%; inactive = the rest.

Cc1nc2c(oc3nc(-c4ccco4)c4c(c32)CC(C)(C)OC4)c(-c2ccccc2)c1C(=O)O	none
Oc1ccc(Cl)c(C(Nc2ccccn2)c2ccc3cccnc3c2O)c1 (stereo not given)	mHTT CaM bind 100
Cc1cc(C)c(S(=O)(=O)N2CCCC(C)(C(=O)NCc3ccc(F)cc3)C2)c(C)c1 (stereo not given)	mHTT CaM bind 91
O=C(Cn1ccnc1)N1CCC(OCc2nc(C3CC3)no2)CC1	none
COc1ccc(CCNc2oc(COc3ccccc3C)nc2C#N)cc1	mHTT CaM bind 52
COCCCn1c(=N)c(C(=O)NCCN2CCOCC2)cc2c(=O)n3cccc(C)c3nc21	none
CN(CC(=O)N1N=C(c2ccc(F)cc2)CC1c1ccc(F)cc1)C(=O)C1CCC1 (stereo not given)	none
COC(=O)c1cc(C(C)=O)c(C)o1	none (no result: Pf apPOL inh)
CCN(Cc1ccccc1)S(=O)(=O)c1ccc(C(=O)Nc2nnc(C3CC3)o2)cc1	mHTT CaM bind 72
Cc1cccc(CN2C(=O)N(c3ccc(F)cc3)c3ncccc3S2(=O)=O)c1	none
OC(CN1CCNCC1)Cn1c2ccccc2c2ccccc21 (stereo not given)	none
CC(=O)C1=C(C)NC(SCC(=O)c2cc(Cl)ccc2Cl)=C(C#N)C1c1ccco1 (stereo not given)	none
CCc1nnc2c(NC(=O)Cc3ccccc3Cl)cccn12	none
CCOc1ccccc1C(=O)N1CCc2c(c(C(=O)NCc3cccc(C)c3)nn2C)C1	none
CCc1cc(C(=O)N2CCN(c3cc(C)ccc3C)CC2)nc2ccnn12	mHTT CaM bind 54
CCCN=Cc1c(CCC)[nH]n(-c2nc3ccccc3s2)c1=O	none
Cc1cccc(S(=O)(=O)N2CCC(c3noc(-c4cccc(F)c4)n3)CC2)c1	none
COCC(=O)N1CCCn2nc(-c3cccc(C)c3)cc2C1	none
O=C1CCCC2=C1C(c1cccs1)C1=C(N2)c2ccccc2C1=O (stereo not given)	none
COc1ccc(C2/C=C\CN(C(=O)Nc3ccccc3-c3ccccc3)CC(=O)N2Cc2ccc(F)cc2)cc1 (stereo not given)	mHTT CaM bind 60
COc1cccc(C2=NC(C)(C(C)C)NC(c3ccccc3O)C2)c1 (stereo not given)	mHTT CaM bind 70.0
CCCn1cc(C2=CCN(C(=O)NC3CCCCC3)CC2)c2cccnc21	none
COCCN=C1Nc2ccccc2NC12CCCN(C(=O)c1n[nH]c3ccccc13)C2 (stereo not given)	mHTT CaM bind 75.7
COc1cc(OC)c(NC(=O)C2CCCN(c3nccc4sccc34)C2)cc1Cl (stereo not given)	none
CCc1ccccc1N(CC(=O)Nc1ccccc1C(=O)NC(C)C)S(C)(=O)=O	none
CN(C)c1ccc(/C=C2\N=C(c3cccc([N+](=O)[O-])c3)OC2=O)cc1	Pf apPOL inh 97
COc1ccc(Br)cc1C(=O)Nc1cccc(-c2nc3ncccc3o2)c1	none
COc1ccc(C2=NC3(CCN(C(C)C)CC3)NC(c3ccccc3O)C2)cc1 (stereo not given)	none
OCCN(Cc1ccccc1)CC(O)COc1cccc2ccccc12 (stereo not given)	none
Cc1ccc(N2C(=O)CSC23C(=O)Nc2ccccc23)cc1C (stereo not given)	none
Cc1ccnc(NS(=O)(=O)c2ccc(Cl)cc2)c1	none
COC(OC)C12c3ccccc3C(c3ccccc31)C1C(=O)N(c3nccs3)C(=O)C12 (stereo not given)	none
O=S(=O)(c1ccccc1F)N1CCC(c2noc(-c3ccc(F)cc3)n2)CC1	none
CC(C)(C)NC(=O)Nc1nnc(SCc2cccc([N+](=O)[O-])c2)s1	none
O=C(Cn1ccc2ccc(N3CCCCCC3)nc21)NC1CCCCC1	mHTT CaM bind 50
CC(C)N1C(=O)/C(=C\c2nc3ccccc3c(=O)n2-c2ccc([N+](=O)[O-])cc2)c2ccccc21	mHTT CaM bind 61.0
CCCCOC(=O)Nc1ccc(S(=O)(=O)Nc2cc(C)ccc2C)cc1	none
CSc1cccc(NC(=O)C(=S)NCc2ccccc2)c1	none (no result: mHTT CaM bind)
CC(=O)Nc1nc(C)c(-c2csc(Nc3ccccn3)n2)s1	mHTT CaM bind 54.0
COC(=O)c1cccc(C(=O)N2CCN(c3cc(C)ccc3C)CC2)n1	none
Cc1ccc(NC(=O)CN2CCC3(CC2)N=C(c2ccccc2)C(=O)N3)c(C)c1	mHTT CaM bind 56
Cc1ccc(C)c(OCC(=O)Nc2ccccc2C(C)C)c1	none
Cc1ccc(C(NC(=O)C(C)C)c2cc(Cl)c3cccnc3c2O)cc1 (stereo not given)	none
C=C[C@@H]1c2ccccc2N(S(=O)(=O)c2ccc(C)cc2)[C@H](c2ccc(C(F)(F)F)cc2)C1(C#N)C#N	none
Cc1ccccc1C1C2=C(CC(C)(C)CC2=O)NC2=C1C(=O)CC(C)(C)C2	none
O=C(Oc1ccc2c(c1)OC(=CC=Cc1ccccc1)C2=O)c1ccco1	none
O=C1/C(=C/c2c[nH]c3ccccc23)Sc2ccccc21	none
COc1ccccc1/C=C(\C#N)c1nc(-c2ccc(OC)c(OC)c2)cs1	none
O=C(Nc1cc([N+](=O)[O-])ccc1C(=O)NCC1CCCO1)c1cccs1 (stereo not given)	none
Brc1cccc(CNc2cc3c(cc2Br)OCCO3)c1	mHTT CaM bind 78
O=C1CC(c2ccco2)CC2=C1C(c1ccc(Cl)cc1)C1=C(N2)c2ccccc2C1=O (stereo not given)	mHTT CaM bind 64.0
Cc1nn(Cn2cc(Cl)cn2)c(C)c1N	none (no result: Pf apPOL inh)
CCCNc1nnc(-c2nc(C3CC3)no2)c2ccccc12	none
CCCCN1C(=O)C(CC(=O)NCCC)Sc2ncccc21 (stereo not given)	none
COCCN=C1Nc2ccccc2NC12CCCN(C(=O)c1n[nH]c3c1CCCC3)C2 (stereo not given)	none
O=C(NC(c1cccc([N+](=O)[O-])c1)c1cc(Cl)c2cccnc2c1O)c1cccnc1 (stereo not given)	mHTT CaM bind 79
COc1ccc(/C=C2/C(=O)N(c3ccccc3)N=C2C)cc1Br	none
COc1cccc(CNC(=O)N2CCC3(CC2)Nc2ccccc2-n2cccc23)c1	mHTT CaM bind 61
CCCC(C)C(=O)Nc1ccc(OCC)cc1 (stereo not given)	mHTT CaM bind 100
CC(=O)C1=C(C)NC(SCC(=O)c2cccc(Cl)c2)=C(C#N)C1c1sccc1C (stereo not given)	Pf apPOL inh 100.1
Cc1cccc(C2=NC3(CCN(CC(=O)Nc4ccc(F)cc4)CC3)NC2=O)c1	mHTT CaM bind 69
CN(C)c1cc(Nc2ccccc2)c2c3c(onc13)-c1ccccc1C2=O	mHTT CaM bind 96
CC(C)n1cnc2ccc(-c3noc(Cc4c[nH]c5ccccc45)n3)cc21	mHTT CaM bind 100
COc1cccc(C2CC(c3ccc(Cl)cc3Cl)n3nc(N)nc3N2)c1 (stereo not given)	mHTT CaM bind 52
Cc1nn2c(=O)/c(=C/c3ccc(C(C)(C)C)cc3)sc2nc1=O	none
CN(C)c1ccc(/C=C/C=C2/SC(=N)NC2=O)cc1	mHTT CaM bind 62.0
CCCCOc1ccc(C2C3CCCC=C3C(C#N)=C(N)C2(C#N)C#N)cc1 (stereo not given)	mHTT CaM bind 55
Cc1cc2n(n1)CCCN2C(=O)CCC(=O)NCCCN1CCN(C2CCCCC2)CC1	none
COc1cccc(C(=O)Oc2cc(C)[nH]c(=O)c2[N+](=O)[O-])c1OC	none
Cc1ccc(NC2=C(N3CCOCC3)C(=O)c3ccccc3C2=O)cc1	none
COc1ccccc1CNS(=O)(=O)c1ccc(C)c([N+](=O)[O-])c1	none
COc1ccc(NC(c2ccccc2)c2ccncc2)cc1 (stereo not given)	none
Cc1nc(NC(=O)c2cccc(Br)c2)sc1C	none
CC1=C(C(=O)Nc2ccc(C)c(Cl)c2)C(c2ccccc2Cl)NC(=O)N1 (stereo not given)	mHTT CaM bind 90
O=[N+]([O-])c1cc2c(cc1CN1CCN(c3ccc(F)cc3)CC1)OCO2	none
Cc1nn(C2CCS(=O)(=O)C2)c(C)c1N1CCN(C(=O)c2cc3ccccc3[nH]2)CC1 (stereo not given)	mHTT CaM bind 54
CC(C)(C)c1ccc(OCC(O)CN)cc1 (stereo not given)	none
Cc1ccc2c(c1)NC1(CCN(C(=O)CSCc3ccc(F)cc3)CC1)c1cccn1-2	mHTT CaM bind 100
